Measured values reported in PubChem BioAssay.
Values joined by “and” are separate entries in the source; they are usually repeats but may differ in a detail not shown here. Equal values may be shown once. Results filed as inconclusive are left out. For some of these results: Measured potencies and affinities stand elsewhere. Active and inactive are the calls of the source. Unless noted, no rule for the calls is given here.

Assays:
[1] = kinase inhibitors against Plasmodium liver-stage infection, cell-based, known kinase inhibitor set, luminescence, hepatoma host viability (AID 624392); settings: Plasmodium liver stage in hepatoma cells, luciferase luminescence, concentration not given here; liver cell % of control: measured here: host liver cell viability; parasite % of control: stronger effect = lower value;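 also: infected cells incubated roughly two days before readout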
[2] = sensitizers of A549 cells to miR-34 induction, primary screen, imaging, A549 dox-inducible miR-34, nuclei and caspase counts (AID 1347080;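 active = compounds whose cell count with miR-34 switched on is under 0.7 times the count with it off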); settings: A549 miR-34 inducible, Hoechst nuclei count, 48 h
[3] = survival rescue of mitochondrial mutant cells in low glucose, primary screen, MELAS cybrids, Rieske KO mouse fibroblasts, CellTiter-Glo (AID 1508586;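 active = mean z-score across replicates of 1.96 or higher in either the MELAS or the Rieske mutant cell line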;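 also: z relative to plate mean and SD of compound and empty wells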)
[4] = viability rescue of complex I mutant cybrids, primary screen, cell-based, galactose medium, ATP luminescence (AID 1645843;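 active = z-score of at least 1.8 in each of two replicates, scored against plate mean and spread of sample wells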;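 also: positive z means more ATP and so rescue of galactose-driven cybrid death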); settings: complex I mutant cybrid cells, 72 h, stronger effect = higher value
[5] = target: NAD(+) hydrolase SARM1 (Homo sapiens) (UniProt Q6SZW1); assay: SARM1 TIR NADase inhibitors, cell lysate, NAD-Glo luminescence (AID 1508614;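 active = compound whose remaining NAD level is above about 45 nM, limit read from the data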;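 also: higher remaining NAD means stronger inhibition of SARM1 NADase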); settings: SAM-TIR HEK293T lysate NADase, at 1 µM, stronger effect = higher value
[6] = polyglutamine-triggered caspase-3 activation inhibitors, cell-based (AID 1583); settings: polyglutamine-induced caspase-3 activation, cell assay; stronger effect = higher value;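 tested at 10 µM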
[7] = suppressors of polyQ aggregation in yeast, 75Q-TubU reporter (AID 1593); settings: Yeast 75Q polyglutamine aggregation reporter
[8] = rescue of polyQ-huntingtin neuronal dysfunction in worms, whole organism, C. elegans mechanosensory neurons, N-terminal huntingtin (AID 1599); settings: touch response, stronger effect = higher value
[9] = inhibitors of mitochondrial cytochrome c release, biochemical, purified mitochondria (AID 1603); settings: stronger effect = lower value;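 also: mouse liver mitochondria challenged with calcium chloride; signal normalized to the plate average as 100%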
[10] = inhibitors of polyQ protein aggregation (AID 1604); settings: polyglutamine-induced protein aggregation inhibition assay; stronger effect = higher value; tested at 2.5 µM
[11] = enhancers of glutamate uptake in motor neurons, MN-1 cell line (AID 1612); settings: MN-1 motor neuron cells, stronger effect = higher value;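 also: tested at 1 µM final; 0% = mean of DMSO vehicle wells on each plate; positive means more glutamate uptake than control and negative means less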
[12] = reducers of polyQ inclusions in PC12 cells, cell-based, NGF-treated PC12, GFPQ80 (AID 1614); settings: PC12 NGF-treated GFP-polyQ80 inclusion reduction;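 also: lower means fewer inclusions and 0 means no inclusions at all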
[13] = suppressors of polyglutamine aggregation in yeast, 75Q-TubH (AID 1616); settings: S. cerevisiae 75Q-TubH polyglutamine aggregation suppression; stronger effect = higher value
[14] = hESC survival regulators, cell-based (AID 493140); settings: human embryonic stem cell survival screen; stronger effect = higher value;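 also: cells exposed to compounds for four days before counting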
[15] = liver-stage malaria parasite growth inhibition, primary screen, cell-based, HepG2, luciferase luminescence, HepG2 viability (AID 624349; in the data active = parasite load remaining mostly below about 12%, no sharp cut-off; inactive = mostly above about 10%;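 also: 100% = mean of DMSO negative control wells on the same plate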); settings: P. berghei liver stage in HepG2, luciferase luminescence, concentration not given here; parasite load remaining: stronger effect = lower value; viability: measured here: HepG2 viability without parasites
[16] = target: Mitogen-activated protein kinase 7 (Homo sapiens) (UniProt Q13164); assay: ERK5 transactivation activators in reporter cells, primary screen, cell-based, HTS (AID 1508626;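 active = luciferase signal above three times the same-plate solvent-only control wells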;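 also: luciferase driven by Gal4-ERK5 fusion binding five Gal4 sites before minimal TATA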); settings: HeLa Gal4-ERK5 transactivation, 18 h, at 5 µM, stronger effect = higher value
[17] = target: ATP-dependent translocase ABCB1 (Homo sapiens) (UniProt P08183); assay: MDR1 (ABCB1) efflux transporter inhibition, cell-based (AID 377; in the data active = fluorescence slope change above about 50%); settings: MDR1-expressing cells, fluorescent substrate accumulation slope; stronger effect = higher value; concentration not given here
[18] = stronger effect = lower value, cell number ratio, induced over uninduced
[19] = measured here: relative caspase fold change +Dox/-Dox
[20] = measured here: total cells with miR-34 induction, stronger effect = lower value
[21] = measured here: total cells without miR-34 induction
[22] = MELAS cybrid survival, CellTiter-Glo 48 h, stronger effect = higher value
[23] = Rieske KO mouse fibroblast survival, CellTiter-Glo 72 h

Sequence of Mitogen-activated protein kinase 7 (Homo sapiens) (Q13164 whole entry, looked up, the tested form may be a part): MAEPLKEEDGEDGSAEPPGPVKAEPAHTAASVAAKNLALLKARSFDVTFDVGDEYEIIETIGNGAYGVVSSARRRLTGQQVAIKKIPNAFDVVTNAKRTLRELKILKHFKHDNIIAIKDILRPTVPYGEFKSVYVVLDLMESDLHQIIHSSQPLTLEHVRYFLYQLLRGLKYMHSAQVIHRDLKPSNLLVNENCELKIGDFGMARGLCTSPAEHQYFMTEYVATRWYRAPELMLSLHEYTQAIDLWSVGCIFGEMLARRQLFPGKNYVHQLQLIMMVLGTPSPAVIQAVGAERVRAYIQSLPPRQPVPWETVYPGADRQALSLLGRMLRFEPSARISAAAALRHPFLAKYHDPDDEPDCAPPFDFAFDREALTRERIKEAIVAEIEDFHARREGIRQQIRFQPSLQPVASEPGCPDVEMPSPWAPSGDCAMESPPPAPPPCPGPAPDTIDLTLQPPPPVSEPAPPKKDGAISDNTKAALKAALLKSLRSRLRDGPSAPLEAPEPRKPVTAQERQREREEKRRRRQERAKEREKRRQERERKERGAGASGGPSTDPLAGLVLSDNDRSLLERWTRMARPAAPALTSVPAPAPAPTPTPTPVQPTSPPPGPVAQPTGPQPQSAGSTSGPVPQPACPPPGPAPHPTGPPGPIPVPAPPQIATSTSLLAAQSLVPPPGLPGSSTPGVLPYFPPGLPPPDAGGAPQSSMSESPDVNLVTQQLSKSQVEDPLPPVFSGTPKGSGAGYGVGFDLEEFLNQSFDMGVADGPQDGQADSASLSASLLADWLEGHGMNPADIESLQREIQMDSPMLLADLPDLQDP
Sequence of NAD(+) hydrolase SARM1 (Homo sapiens) (Q6SZW1 whole entry, looked up): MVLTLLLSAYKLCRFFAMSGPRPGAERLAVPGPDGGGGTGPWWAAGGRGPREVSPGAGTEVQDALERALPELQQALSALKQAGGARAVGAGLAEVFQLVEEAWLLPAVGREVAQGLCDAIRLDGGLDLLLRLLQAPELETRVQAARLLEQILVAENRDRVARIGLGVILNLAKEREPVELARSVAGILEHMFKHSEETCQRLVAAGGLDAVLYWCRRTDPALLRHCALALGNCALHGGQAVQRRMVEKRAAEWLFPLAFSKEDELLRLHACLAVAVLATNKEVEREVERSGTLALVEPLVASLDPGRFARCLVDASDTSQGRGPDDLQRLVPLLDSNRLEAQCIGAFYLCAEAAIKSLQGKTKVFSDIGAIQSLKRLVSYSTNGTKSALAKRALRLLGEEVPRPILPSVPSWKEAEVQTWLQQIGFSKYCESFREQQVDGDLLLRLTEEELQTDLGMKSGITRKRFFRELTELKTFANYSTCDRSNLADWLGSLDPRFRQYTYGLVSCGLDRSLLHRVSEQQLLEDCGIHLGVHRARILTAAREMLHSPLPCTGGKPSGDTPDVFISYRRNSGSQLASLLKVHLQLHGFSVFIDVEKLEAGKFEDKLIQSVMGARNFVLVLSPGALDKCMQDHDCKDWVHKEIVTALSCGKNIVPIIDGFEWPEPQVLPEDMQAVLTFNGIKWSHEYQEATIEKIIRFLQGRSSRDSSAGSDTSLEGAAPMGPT
Sequence of ATP-dependent translocase ABCB1 (Homo sapiens) (P08183 whole entry, looked up): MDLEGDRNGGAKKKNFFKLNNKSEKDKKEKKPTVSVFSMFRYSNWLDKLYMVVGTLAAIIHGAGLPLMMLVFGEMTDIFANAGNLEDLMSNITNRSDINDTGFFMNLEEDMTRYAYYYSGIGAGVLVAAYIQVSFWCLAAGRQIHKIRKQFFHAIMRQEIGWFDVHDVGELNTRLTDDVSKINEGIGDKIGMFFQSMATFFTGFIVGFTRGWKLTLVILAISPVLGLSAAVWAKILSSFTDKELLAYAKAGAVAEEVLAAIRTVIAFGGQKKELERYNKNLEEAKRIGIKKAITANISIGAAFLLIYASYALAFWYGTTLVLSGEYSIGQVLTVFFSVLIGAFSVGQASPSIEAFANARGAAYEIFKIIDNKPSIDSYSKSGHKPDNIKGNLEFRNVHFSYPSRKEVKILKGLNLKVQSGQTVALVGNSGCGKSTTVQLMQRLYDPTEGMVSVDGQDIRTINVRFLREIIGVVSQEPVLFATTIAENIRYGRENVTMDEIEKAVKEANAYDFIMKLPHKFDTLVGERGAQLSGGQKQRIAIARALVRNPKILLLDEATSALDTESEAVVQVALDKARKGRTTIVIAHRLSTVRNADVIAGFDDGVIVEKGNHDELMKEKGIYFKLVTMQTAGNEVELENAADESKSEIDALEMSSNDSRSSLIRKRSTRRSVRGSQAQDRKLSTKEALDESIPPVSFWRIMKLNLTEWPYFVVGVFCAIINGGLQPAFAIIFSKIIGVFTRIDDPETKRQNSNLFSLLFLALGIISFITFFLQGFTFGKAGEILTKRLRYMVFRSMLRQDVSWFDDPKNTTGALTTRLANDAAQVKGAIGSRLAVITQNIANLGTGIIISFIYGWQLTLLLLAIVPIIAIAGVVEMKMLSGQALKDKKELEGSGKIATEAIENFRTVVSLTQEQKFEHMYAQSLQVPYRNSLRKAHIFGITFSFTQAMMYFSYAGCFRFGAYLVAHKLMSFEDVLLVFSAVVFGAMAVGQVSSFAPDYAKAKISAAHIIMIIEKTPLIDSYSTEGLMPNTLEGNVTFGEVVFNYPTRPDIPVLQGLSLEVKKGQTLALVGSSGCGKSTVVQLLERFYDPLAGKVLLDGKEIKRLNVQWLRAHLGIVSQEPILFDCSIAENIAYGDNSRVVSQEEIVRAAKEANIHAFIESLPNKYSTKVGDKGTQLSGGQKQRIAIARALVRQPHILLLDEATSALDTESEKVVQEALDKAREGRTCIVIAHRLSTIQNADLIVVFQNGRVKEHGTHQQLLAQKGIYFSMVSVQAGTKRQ

## COc1ccc(-c2ccc3c(N4CCOCC4)nc(N4CC(C)OC(C)C4)nc3n2)cc1CO (configuration not stated)
[1]
  liver cell % of control: 228% and 225% and 144%
  parasite % of control: 168% (inactive) and 180% (inactive) and 510% (inactive)
[2]; [18]
  fold change: 1.04 (inactive)
[2]; [19]
  fold change: 0.95
[2]; [20]
  cell count: 2720
[2]; [21]
  cell count: 2620
[3]; [22]
  z-score: 3.15 (active)
[3]; [23]
  z-score: -0.466

## CC(C)CC(NC(=O)C(COC(C)(C)C)NC(=O)C(Cc1ccc(O)cc1)NC(=O)C(CO)NC(=O)C(Cc1c[nH]c2ccccc12)NC(=O)C(Cc1cnc[nH]1)NC(=O)C1CCC(=O)N1)C(=O)NC(CCCN=C(N)N)C(=O)N1CCCC1C(=O)NNC(N)=O (configuration not stated)
[2]; [18]
  fold change: 1.04 (inactive)
[2]; [19]
  fold change: 1.1
[2]; [20]
  cell count: 7490
[2]; [21]
  cell count: 7190
[4]
  z-score: 0.385 (inactive)

## CC(C)CCN1c2nc(Nc3cc(F)c(O)c(F)c3)ncc2N(C)C(=O)C1C (configuration not stated)
[1]
  liver cell % of control: 87.7% and 90.4% and 106%
  parasite % of control: 35.4% (inactive) and 66.2% (inactive) and 39.4% (inactive)
[2]; [18]
  fold change: 1.05 (inactive)
[2]; [19]
  fold change: 0.299
[2]; [20]
  cell count: 2560
[2]; [21]
  cell count: 2450
[3]; [22]
  z-score: 0.0608 (inactive)
[3]; [23]
  z-score: -0.296

## CCn1c(-c2nonc2N)nc2c(C#CC(C)(C)O)ncc(OCC3CCCNC3)c21 (configuration not stated)
[1]
  liver cell % of control: 56.6% and 72.4% and 90.5%
  parasite % of control: 1.73% (inactive) and 5.98% (inactive) and 27.8% (inactive)
[2]; [18]
  fold change: 0.949 (inactive)
[2]; [19]
  fold change: 0.738
[2]; [20]
  cell count: 6620
[2]; [21]
  cell count: 6980
[3]; [22]
  z-score: -0.704 (inactive)
[3]; [23]
  z-score: 0.217

## COc1ccc(C(=O)c2ccc(C)cc2)c(O)c1
[2]; [18]
  fold change: 0.81 (inactive)
[2]; [19]
  fold change: 1.2
[2]; [20]
  cell count: 4460
[2]; [21]
  cell count: 5510
[5]
  remaining NAD: 10 nM (inactive)

## CON=C1C[C@]2(C[C@@H]3C[C@@H](C/C=C(\C)C[C@@H](C)/C=C/C=C4\CO[C@@H]5[C@H](O)C(C)=C[C@@H](C(=O)O3)[C@]45O)O2)O[C@H](/C(C)=C/C(C)C)[C@H]1C
[2]; [18]
  fold change: 1 (inactive)
[2]; [19]
  fold change: 0.955
[2]; [20]
  cell count: 3250
[2]; [21]
  cell count: 3250
[5]
  remaining NAD: 10 nM (inactive)

## COc1ccc(-c2cc(=O)c3c(O)cc(O)cc3o2)cc1
[6]
  inhibition: -17.1%
[7]
  score: 1.2
[8]
  rescue above control: 10.4
[9]
  cytochrome c release ratio: 0.89
[10]
  inhibition of aggregation: 41.2%
[11]
  glutamate uptake change: -9.64%
[12]
  inclusion score: 2
[13]
  aggregation suppression score: 0.73
[14]
  survival: 3.33 (inactive)
[15]
  parasite load remaining: 73.8% (inactive) and 91.5% (inactive)
  viability: 92.5% and 92.4%
[2]; [18]
  fold change: 0.79 (inactive)
[2]; [19]
  fold change: 1.12
[2]; [20]
  cell count: 7540
[2]; [21]
  cell count: 9550
[16]
  luciferase signal: 40 AU (inactive)

## O=C1NC(=O)C(=Cc2ccc(-c3ccc(F)cc3O)o2)S1
[1]
  liver cell % of control: 115% and 104% and 93.4%
  parasite % of control: 1.06% (inactive) and 3.29% (inactive) and 2.91% (inactive)
[2]; [18]
  fold change: 0.91 (inactive)
[2]; [19]
  fold change: 0.626
[2]; [20]
  cell count: 8670
[2]; [21]
  cell count: 9530
[3]; [22]
  z-score: -0.351 (inactive)
[3]; [23]
  z-score: -0.0319

## CCOC1O[C@H]([C@@H](COCc2ccccc2)OCc2ccccc2)[C@H](OCc2ccccc2)[C@H]1O (some centres not stated)
[15]
  parasite load remaining: 66.9% (inactive)
  viability: 70.5%
[2]; [18]
  fold change: 0.904 (inactive)
[2]; [19]
  fold change: 0.887
[2]; [20]
  cell count: 8110
[2]; [21]
  cell count: 8970
[3]; [22]
  z-score: -0.366 (inactive)
[3]; [23]
  z-score: 0.506

## Cn1nnnc1SCC1=C(C(=O)O)N2C(=O)[C@@H](NC(=O)[C@H](O)c3ccccc3)[C@H]2SC1
[14]
  survival: 7.33 (inactive)
[15]
  parasite load remaining: 73.2% (inactive)
  viability: 97.6%
[2]; [18]
  fold change: 0.871 (inactive)
[2]; [19]
  fold change: 1.18
[2]; [20]
  cell count: 9300
[2]; [21]
  cell count: 10700
[5]
  remaining NAD: 10 nM (inactive)
[16]
  luciferase signal: 36 AU (inactive)

## Nc1ncn(C2O[C@H](CO)[C@@H](O)[C@H]2O)c(=O)n1 (some centres not stated)
[15]
  parasite load remaining: 151% (inactive)
  viability: 108%
[2]; [18]
  fold change: 0.664 (active)
[2]; [19]
  fold change: 1.38
[2]; [20]
  cell count: 2060
[2]; [21]
  cell count: 3100
[3]; [22]
  z-score: -0.101 (inactive)
[3]; [23]
  z-score: 0.0147

## C[C@H](Cn1cnc2c(N)ncnc21)OCP(=O)(O)O
[2]; [18]
  fold change: 0.942 (inactive)
[2]; [19]
  fold change: 0.901
[2]; [20]
  cell count: 9100
[2]; [21]
  cell count: 9660
[5]
  remaining NAD: 10 nM (inactive)

## CN1C2CC[C@H]1CC(OC(=O)C(O)c1ccccc1)C2 (some centres not stated)
[7]
  score: 1.13
[8]
  rescue above control: -4.02
[11]
  glutamate uptake change: -10.2%
[12]
  inclusion score: 2
[13]
  aggregation suppression score: 1.37
[2]; [18]
  fold change: 0.844 (inactive)
[2]; [19]
  fold change: 1.44
[2]; [20]
  cell count: 10300
[2]; [21]
  cell count: 12200

## NC[C@H]1O[C@H](OC2[C@@H](N)C[C@@H](N)[C@H](O)[C@H]2O[C@@H]2O[C@H](CO)[C@@H](O)[C@H]2O)[C@H](N)[C@@H](O)[C@@H]1O (some centres not stated)
[15]
  parasite load remaining: 77.5% (inactive)
  viability: 92.8%
[2]; [18]
  fold change: 1.02 (inactive)
[2]; [19]
  fold change: 0.629
[2]; [20]
  cell count: 9070
[2]; [21]
  cell count: 8900
[3]; [22]
  z-score: -0.509 (inactive)
[3]; [23]
  z-score: 0.171

## C=C1CC[C@H](O)C/C1=C/C=C1\CCC[C@]2(C)[C@@H]([C@H](C)CCCC(C)C)CC[C@@H]12
[17]
  fluorescence slope change: 59.6% (active)
[15]
  parasite load remaining: 130% (inactive)
  viability: 106%
[2]; [18]
  fold change: 0.889 (inactive)
[2]; [19]
  fold change: 1.52
[2]; [20]
  cell count: 8940
[2]; [21]
  cell count: 10100
[5]
  remaining NAD: 10 nM (inactive)
[16]
  luciferase signal: 48 AU (inactive)

## CC1CCN(C(=O)CC#N)CC1N(C)c1ncnc2[nH]ccc12 (configuration not stated)
[1]
  liver cell % of control: 104% and 99.8%
  parasite % of control: 80.9% (inactive) and 77.3% (inactive) and 45.5% (inactive)
[2]; [18]
  fold change: 0.908 (inactive) and 0.927 (inactive)
[2]; [19]
  fold change: 0.692 and 0.73
[2]; [20]
  cell count: 9120 and 9790
[2]; [21]
  cell count: 10000 and 10600
[3]; [22]
  z-score: -0.285 (inactive) and -0.386 (inactive)
[3]; [23]
  z-score: -0.101 and -0.511
